# Most compounds without a hit are left out; they make up all but 21% or so of the library.
# CYP2C9 act: activators of human CYP2C9; P11712; activation factor at 5 µM; hit rate 1.4% among 96,000; recombinant CYP2C9, luciferin-H conversion, luminescence; stronger effect = higher value; factor 1 = untreated enzyme, 0 = blocked;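 active means activation factor of 2 or more for CYP2C9 at a 5 µM dose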;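 further: 0 = sulfaphenazole-blocked wells and 1 = vehicle-only wells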
# CYP2C9 inh: human CYP2C9 inhibition; hit rate 20% among 96,000; CYP2C9 Supersomes, luciferin-H conversion, luminescence; inhibition, % at 5 µM;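 active means blocking of liver enzyme CYP2C9 beyond about 50% at 5 µM, limit read from the data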
# MRP1 act: activators of MRP-1 | viability increase, % at 10 µM | AID 799 | H69AR cells + doxorubicin, viability rescue, CellTiter-Glo | hit rate 0.61% among 140,000;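 active means viability gain under doxorubicin at or above a set limit, the compound median plus 3 SD, cut at about 4.7% in these data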;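 further: MRP-1 overexpressing cells given doxorubicin 25 µM after compound pretreatment; 18-22 h compound pretreatment then 72 h with doxorubicin before readout; 0% = doxorubicin-only wells and 100% = vehicle-treated cells without doxorubicin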
# MRP reversal: compounds reversing MRP-mediated drug resistance; H69AR cells + 2 uM doxorubicin, CellTiter-Glo, 72 h; differential viability (reversal), % at 10 µM; hit rate 0.04% among 85,000; AID 602;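 active means viability drop by adding the cancer drug above about 55%, with treated viability meeting a 40% cutoff, limit read from the data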;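 further: viability without doxorubicin minus viability with 2 µM doxorubicin for each compound; larger differential means the compound sensitizes cells more to doxorubicin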
# CYP2C19 inh: inhibitors of human CYP2C19; P33261; CYP2C19 Supersomes, luciferin-H EGE luminescence, 30 min; hit rate 21% among 96,000; AID 778; inhibition, % at 5 µM;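 active means CYP2C19 inhibition above a set limit at 5 µM in the primary screen, cut at about 50% in these data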;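 further: plate controls were negative control wells for no effect and 2.5 mM tranylcypromine positive control for full effect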
# Target sequence (P33261 whole entry, looked up): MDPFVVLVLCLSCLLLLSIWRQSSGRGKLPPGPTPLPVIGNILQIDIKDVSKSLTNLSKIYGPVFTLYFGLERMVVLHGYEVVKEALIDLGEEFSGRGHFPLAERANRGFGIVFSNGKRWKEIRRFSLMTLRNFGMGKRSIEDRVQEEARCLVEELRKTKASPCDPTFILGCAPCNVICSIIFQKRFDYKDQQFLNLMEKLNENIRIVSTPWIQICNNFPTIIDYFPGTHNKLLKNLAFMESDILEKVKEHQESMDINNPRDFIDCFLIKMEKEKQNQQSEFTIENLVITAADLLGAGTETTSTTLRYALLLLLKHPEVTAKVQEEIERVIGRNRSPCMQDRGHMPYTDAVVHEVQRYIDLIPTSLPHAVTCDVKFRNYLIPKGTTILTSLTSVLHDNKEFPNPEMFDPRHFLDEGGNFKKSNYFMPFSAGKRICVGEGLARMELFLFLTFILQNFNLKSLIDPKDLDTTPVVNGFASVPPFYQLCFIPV
# CYP2C19 act: increases human CYP2C19 enzyme activity; P33261; recombinant CYP2C19, luciferin-H EGE luminescence; stronger effect = higher value; 0 = fully inhibited enzyme, 1 = untreated enzyme; activation factor at 5 µM; 96,000 tested, under 10 active; AID 1025;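 active means activation factor of at least 2 at 5 µM in the primary screen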;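 further: 0 = wells with 2.5 mM tranylcypromine and 1 = vehicle-only wells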
# * hit, by the source's call; x = not tested or not shown.
SMILES,CYP2C9 act,CYP2C9 inh,MRP1 act,MRP reversal,CYP2C19 inh,CYP2C19 act
Cc1ccc2oc(C(Cl)(Cl)Cl)cc(=O)c2c1,0.6,43.8,-5.5,x,53.4*,0.5
O=C(CN(c1ccccc1F)S(=O)(=O)c1ccccc1)N1CCCCCC1,1.2,-19.3,-2.9,23.0,2.5,1
CC(=O)c1cccc(NC(=O)C2CCN(S(=O)(=O)c3ccccc3)CC2)c1,0.9,8.5,-2.0,-13.8,67.5*,0.3
Cc1ccc(/C=N/NC(=O)c2cccc(S(=O)(=O)Nc3ccccc3Cl)c2)o1,x,x,-2.6,x,x,x
O=C(O)C1CCCCC1C(=O)Nc1ccccc1C(=O)N1CCN(c2ccc(F)cc2)CC1 (stereo not drawn),x,x,-1.7,x,x,x
c1ccc(-n2nnnc2SCc2ccccn2)cc1,0.7,28.5,0.8,-10.6,87.6*,0.1
CC1CC(N(C(=O)C2CC2)c2ccccc2)c2ccccc2N1C(=O)C1CC1 (stereo not drawn),0.9,7.3,-1.0,6.2,39.4,0.6
COc1ccc(Cn2c(=O)oc3ccc(C)cc32)cc1OC,0.2,79.4*,-1.2,3.3,98.3*,0
C=CCN(CC=C)S(=O)(=O)c1ccc2nc(NC(=O)C3CCCO3)sc2c1 (stereo not drawn),x,x,-2.7,x,x,x
Cn1c(=O)c2c3c(sc2n2c(SCC(N)=O)nnc12)CC(C(C)(C)C)CC3 (stereo not drawn),0.9,14.4,-4.2,14.8,57.5*,0.4
N=C1S/C(=C\c2cn[nH]c2-c2ccc(F)cc2)C(=O)N1c1ccccc1F,x,x,1.4,x,x,x
COC(=O)CN(Cc1ccccc1)S(=O)(=O)c1ccc(OC)c(OC)c1,1.1,-7.4,-2.2,x,57.3*,0.4
CC(C)c1nc(C#N)c(NCCCn2ccnc2)o1,0.1,91.4*,-0.6,11.0,100.4*,0
OC(c1ccccn1)(c1ccccn1)c1ccccn1,x,x,0.0,x,x,x
Clc1ccc(-c2nc3cnccn3c2NC2CCCC2)cc1,0.1,89.4*,-2.3,x,76.1*,0.2
COc1ccc(C(C)=O)c(Oc2nc(CN3CCOCC3)nc3scc(-c4cccs4)c23)c1,0.5,51.2*,-4.4,3.9,43.7,0.6
O=C(COC(=O)c1cccs1)NCc1ccco1,0.8,20.2,x,-19.0,69.7*,0.3
COc1ccc2c(=O)cc(-c3ccccc3)n(C)c2c1,x,x,-2.8,-24.0,x,x
CCc1ccc(C(C)NC(=O)c2ncn[nH]2)cc1 (stereo not drawn),x,x,0.1,x,x,x
CCn1c2ccccc2c2cc(CN3CCN(S(=O)(=O)Cc4ccccc4)CC3)ccc21,x,x,-2.5,x,x,x
Cc1ccc(Cl)cc1N1CCN(S(=O)(=O)c2c(C)[nH]c(=O)[nH]c2=O)CC1,0.7,26.4,-0.3,11.9,23.7,0.8
c1ccc(-c2noc(-c3ccco3)n2)nc1,0.6,36.3,-0.9,7.4,77.4*,0.2
Cc1cc(C)cc(NC(=O)CCC(=O)Nc2cc(C)on2)c1,x,x,-1.6,-0.9,x,x
COc1cc(NC(=O)c2cccs2)c(C(=O)OCC(=O)NCc2ccco2)cc1OC,0.2,82.4*,-1.1,5.6,26.9,0.7
CC(C)C(=O)Nc1ccc(C(=O)N2CCN(C(=O)c3ccco3)CC2)cc1,0.9,11.5,-1.3,1.3,8.7,0.9
SMILES,CYP2C9 act,CYP2C9 inh,MRP1 act,MRP reversal,CYP2C19 inh,CYP2C19 act
CCc1ccccc1NCC(=O)Nc1ccc(Cl)c(C(F)(F)F)c1,x,x,-2.4,x,x,x
Cc1c(C(=O)NC2=NCCS2)oc2ccccc12,0.9,12.4,-1.9,-16.3,61.1*,0.4
O=C(OCC(=O)N1CCN(C(=O)COC(=O)c2ccncc2)CC1)c1ccncc1,1.2,-20.2,-0.9,11.7,-25.1,1.3
C=CCSC1=C(C#N)C2(CCCCC2)C(C#N)C(=O)N1 (stereo not drawn),0.2,83.2*,-2.7,26.9,58.3*,0.4
COc1cccc(NC(=O)c2nnn(CCc3ccccc3)c2N)c1,0.1,91.8*,-3.8,-34.8,73.2*,0.3
CO/C([O-])=N/c1c[n+](-c2ccc(Cl)cc2)no1,0.9,9.5,0.1,28.3,17.5,0.8
Cc1ccc(NC(=O)NCc2ccc3c(c2)OCO3)cc1,0.7,31.2,-1.5,0.5,51.4*,0.5
O=C(Cc1ccccc1)NCc1ccc2c(c1)OCO2,0.5,53.6*,-0.9,12.1,94.7*,0.1
CCn1c(C)cc(/C=C2\SC(=O)N(CC(=O)Nc3ccc(C)c(C)c3)C2=O)c1C,0.8,16.2,0.3,x,57.1*,0.4
